In all, about 81,000 sequences were measured (“one-hybrid fitness for binding parS DNA”: median about -0.17, highest 2% from about 0.51 on). The sample holds the highest values, similar sequences and a random draw of the others, so the mix is not that of the screen.
B1: Caulobacter ParB omega fusion; a variant is named by its letters at X, in order, B8GW30 (parent)
chain: MESVVVGEPGMSEGRRGLGRGLSALLGEVDAAPAQAPGEQLGGSREAPIEILQRNPDQPRRTFREEDLEDLSNSIREKGVLQPILVRPSPDTAGEYQIVAGERAWRAAQRAGLKTVPIMVRELDDLAVLEIGIIENVQRADLNVLEEALSYKVLMEKFERTQENIAQTIGKSXSHVANXMRLLXLPDEVQSYLVSGELTAXHARAIAAAADPVALAKQIIEGGLSVRETEALARKAPNLSAGKSKGGRPPRVKDTDTQALESDLSSVLGLDVSIDHRGSTGTLTITYATLEQLDDLCNRLTRGI

Variants of: B1
Assay: one-hybrid fitness for binding parS DNA (scaled: cognate 1, non-cognate 0); higher = stronger binding
Settings: with parS DNA site
In short: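 On M9-minus-histidine containing 0.1 mM IPTG and 5 mM 3-AT, E. coli USO cells with a HIS3 reporter, site 19 bp from the promoter, grew 48 hours at 37°C to select Caulobacter ParB libraries randomised at four specificity codons. Plasmids from before and after were Illumina-sequenced, with three replicate libraries pooled and variants under 10 reads left out. Fitness is the log change in variant-to-wild-type read ratio, rescaled against cognate and non-cognate.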

Variant	one-hybrid fitness for binding parS DNA
VEFT	≤ 0.2
QGNA	≤ 0.2
YNSE	≤ 0.2
QDDR	≤ 0.2
TNQC	≤ 0.2
APGM	≤ 0.2
QNSI	≤ 0.2
RGWA	0.282
RFWA	0.481
RTWA	0.626
RRWA	0.834
RKWA	0.58
NRWA	≤ 0.2
RHWA	0.486
RSWA	0.546
WTTC	≤ 0.2
NRTE	≤ 0.2
GCLA	≤ 0.2
YTTD	≤ 0.2
EGCL	≤ 0.2
FWSR	≤ 0.2
PAVQ	≤ 0.2
QHPF	≤ 0.2
LPIQ	≤ 0.2
RGLP	≤ 0.2

Variant	one-hybrid fitness for binding parS DNA
RGLG	0.597
RGSH	≤ 0.2
RGSP	≤ 0.2
RGVG	0.502
RGKP	≤ 0.2
RGSG	0.771
RGQH	≤ 0.2
RGQP	≤ 0.2
RGLH	≤ 0.2
RGQG	0.727
RGKG	0.896
PKPQ	≤ 0.2
PRNG	≤ 0.2
HPRY	≤ 0.2
RGAN	≤ 0.2
RGCG	0.558
RGAG	0.661
RGYG	0.576
RGPG	0.298
RGFG	0.504
RGCM	≤ 0.2
RGIG	0.47
RGNG	0.801
RGDG	0.496
RGNH	≤ 0.2

Variant	one-hybrid fitness for binding parS DNA
RGCP	≤ 0.2
PPPF	≤ 0.2
VAEC	≤ 0.2
FHHI	≤ 0.2
RGAI	≤ 0.2
LDML	≤ 0.2
CFTC	≤ 0.2
MHTL	≤ 0.2
NSGN	≤ 0.2
MIEG	≤ 0.2
RGWG	0.51
RGGD	≤ 0.2
RGRH	≤ 0.2
RGHN	≤ 0.2
RGRG	0.874
RGHG	0.65
RGHP	≤ 0.2
RGGH	≤ 0.2
RGWR	≤ 0.2
RGWY	≤ 0.2
RGGG	0.64
RGRN	0.341
KLKH	≤ 0.2
KDID	≤ 0.2
PVSF	≤ 0.2

Variant	one-hybrid fitness for binding parS DNA
QEKR	≤ 0.2
MRPT	≤ 0.2
NPTS	≤ 0.2
FQVG	≤ 0.2
NYES	≤ 0.2
RYNA	0.58
DYNA	≤ 0.2
RYDA	0.559
EYNA	≤ 0.2
FRQS	≤ 0.2
WVAL	≤ 0.2
HINS	≤ 0.2
FSFV	≤ 0.2
GGMR	≤ 0.2
RHYS	0.976
RHPS	0.475
RHYH	0.223
RHIS	0.813
RHHN	0.391
RHRD	≤ 0.2
RHHS	0.914
RHRS	0.823
RHIP	≤ 0.2
RHRN	0.374
RHID	≤ 0.2

Variant	one-hybrid fitness for binding parS DNA
RHHD	≤ 0.2
TIDD	≤ 0.2
PRIM	≤ 0.2
TPSD	≤ 0.2
ANRF	≤ 0.2
TMCR	≤ 0.2
DPAI	≤ 0.2
RHWN	0.305
RHLS	0.978
RHWS	0.925
RHWP	≤ 0.2
RHLD	≤ 0.2
RHLH	0.229
TAQE	≤ 0.2
RTCV	≤ 0.2
LSSK	≤ 0.2
YMSG	≤ 0.2
SLTS	≤ 0.2
RLQN	0.471
RPQG	≤ 0.2
RDQG	≤ 0.2
RLQG	1.01
RMQQ	≤ 0.2
RMQG	1.01
RCQG	1.02

Variant	one-hybrid fitness for binding parS DNA
RLQD	≤ 0.2
RMQR	0.223
RSQH	0.296
RSQP	≤ 0.2
RSQG	0.995
FGAV	≤ 0.2
AVLG	≤ 0.2
GATL	≤ 0.2
VSCH	≤ 0.2
FRAR	≤ 0.2
KNVC	≤ 0.2
PTQM	≤ 0.2
HSEM	≤ 0.2
RTQR	≤ 0.2
RIQR	≤ 0.2
RFQG	0.965
DFQG	≤ 0.2
RTQG	1
NFQG	≤ 0.2
RIQF	0.272
RIQG	0.999
RTQF	0.213
NSFG	≤ 0.2
LQRT	≤ 0.2
MPTI	≤ 0.2

Variant	one-hybrid fitness for binding parS DNA
ANTA	≤ 0.2
ARCH	≤ 0.2
HTWT	≤ 0.2
RCAT	0.921
RDAT	≤ 0.2
RSAR	≤ 0.2
RPAT	≤ 0.2
REAT	≤ 0.2
RSAT	0.869
LAGT	≤ 0.2
HRLD	≤ 0.2
HMAN	≤ 0.2
WKAR	≤ 0.2
SDCR	≤ 0.2
RVTD	≤ 0.2
RVTN	0.432
RVTM	0.299
RVTT	0.949
RVTP	≤ 0.2
RVTY	0.459
RVTK	≤ 0.2
RVTH	0.22
RVTC	0.982
RVTS	0.972
RVTF	0.202

Variant	one-hybrid fitness for binding parS DNA
RVTG	0.992
QREG	≤ 0.2
GTSR	≤ 0.2
ARHM	≤ 0.2
EPPR	≤ 0.2
HSQW	≤ 0.2
LRNA	≤ 0.2
RARE	≤ 0.2
HIDW	≤ 0.2
TFRF	≤ 0.2
GVCA	≤ 0.2
RSIP	≤ 0.2
RSPP	≤ 0.2
RSYP	≤ 0.2
RSYH	≤ 0.2
RSIS	0.887
RSPS	0.541
RCIS	1.01
RSYS	1.01
RSPN	≤ 0.2
RPIS	≤ 0.2
RCIP	0.228
RSID	≤ 0.2

Reference: a collection of fitness landscapes (doi:10.1016/j.celrep.2020.107928)
